Measured values as given in PubChem BioAssay (Tox21).
Records with an inconclusive call do not appear. Active and inactive are the calls of the source. Calls come from the whole dose curve; as a rule, active = well fitted curve in the direction sought with a large enough effect in the repeat runs; inconclusive = weak or mixed curves; inactive = no such curve, though single readings can be large; an effect the other way counts as inactive or inconclusive.

Key:
[1] = qHTS RealTime-Glo MT Cell Viability Assay in HepG2 cells - 40 hour (AID 1224870); note: nearly all actives have a fitted effect of over 50% in size
In short: (§1)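 Real-time viability: cells seeded at 600 per well together with NanoLuc and cell-permeant prosubstrate, compounds added after 5 h incubation. Luminescence tracked at 0, 8, 16, 24, 32 and 40 h of exposure.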

[2] = qHTS RealTime-Glo MT Cell Viability Assay in HEK293 cells - 16 hour (AID 1224872); note: nearly all actives have a fitted effect of over 50% in size; note: potency is the fitted concentration of half-maximal effect; for activity change, negative = cytotoxicity: top concentration of the series differs between compounds
In short: (§2)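 Assay medium contained NanoLuc luciferase plus cell-permeant prosubstrate, added with HEK293 cells at 600 cells/well. After 5 h at 37 C/5% CO2 compounds were added; plates stayed at 37 C for 40 h with serial luminescence reads.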

[3] = qHTS RealTime-Glo MT Cell Viability Assay in HepG2 cells - 8 hour (AID 1224873); note: nearly all actives have a fitted effect of over 55% in size
In short: as §1

[4] = qHTS RealTime-Glo MT Cell Viability Assay in HEK293 cells - 40 hour (AID 1224874); details: RealTime-Glo luminescence; max response: stronger effect = lower value; note: nearly all actives have a fitted effect of over 50% in size; note: potency is the fitted concentration of half-maximal effect
In short: (§3)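 Kinetic, non-lysing viability readout. Seed HEK293 (600/well) with reagent, incubate 5 h at 37 C/5% CO2, pin 23 nL compound in DMSO, incubate at 37 C, read luminescence at 0, 8, 16, 24, 32, 40 h.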

[5] = A CellTox Green Cytotoxicity Assay to monitor cytotoxicity in HEK293 cells - 24 hour (AID 1224875); note: series mostly up to about 77 µM; nearly all actives have a fitted effect of over 45% in size
In short: (§4)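 Real-time, in one plate: 600 HEK293 cells/well with dead-cell DNA dye, pinned compound after 5 h, 37 C incubation over 40 h; viable cells give no appreciable fluorescence.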

[6] = A CellTox Green Cytotoxicity Assay to monitor cytotoxicity in HepG2 cells - 16 hour (AID 1224876); note: nearly all actives have a fitted effect of over 45% in size
In short: (§5)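 Cytotoxicity was tracked as dead-cell DNA fluorescence in HepG2 cells treated with test compounds at 37 C; each time-point value comes from one kinetic series spanning 0, 8, 16, 24, 32 and 40 h.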

[7] = qHTS RealTime-Glo MT Cell Viability Assay in HepG2 cells - 32 hour (AID 1224877); note: nearly all actives have a fitted effect of over 55% in size
In short: (§6)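 qHTS, HepG2, 600 cells/well, RealTime-Glo (NanoLuc + prosubstrate) added with cells; 5 h preincubation; DMSO compound addition; 37 C; luminescence at 0/8/16/24/32/40 h.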

[8] = A CellTox Green Cytotoxicity Assay to monitor cytotoxicity in HepG2 cells - 24 hour (AID 1224878); note: nearly all actives have a fitted effect of over 45% in size; note: potency is the fitted concentration of half-maximal effect
In short: as §5

[9] = qHTS RealTime-Glo MT Cell Viability Assay in HEK293 cells - 0 hour (AID 1224880); note: nearly all actives have a fitted effect of over 45% in size; note: potency is the fitted concentration of half-maximal effect; for activity change, negative = cytotoxicity: top concentration of the series differs between compounds
In short: as §3

[10] = A CellTox Green Cytotoxicity Assay to monitor cytotoxicity in HEK293 cells - 32 hour (AID 1224881); note: nearly all actives have a fitted effect of over 40% in size
In short: as §4

[11] = A CellTox Green Cytotoxicity Assay to monitor cytotoxicity in HepG2 cells - 0 hour (AID 1224882); note: nearly all actives have a fitted effect of over 35% in size
In short: as §5

[12] = A CellTox Green Cytotoxicity Assay to monitor cytotoxicity in HepG2 cells - 32 hour (AID 1224883); note: nearly all actives have a fitted effect of over 50% in size; note: potency is the fitted concentration of half-maximal effect
In short: as §5

[13] = qHTS RealTime-Glo MT Cell Viability Assay in HepG2 cells - 16 hour (AID 1224885); note: nearly all actives have a fitted effect of over 50% in size
In short: as §6

[14] = qHTS RealTime-Glo MT Cell Viability Assay in HEK293 cells - 8 hour (AID 1224887); note: nearly all actives have a fitted effect of over 50% in size; note: potency is the fitted concentration of half-maximal effect; for activity change, negative = cytotoxicity: top concentration of the series differs between compounds
In short: as §3

[15] = A CellTox Green Cytotoxicity Assay to monitor cytotoxicity in HEK293 cells - 16 hour (AID 1224888); note: nearly all actives have a fitted effect of over 35% in size
In short: as §4

[16] = qHTS RealTime-Glo MT Cell Viability Assay in HepG2 cells - 0 hour (AID 1224889); note: nearly all actives have a fitted effect of over 50% in size; note: potency is the fitted concentration of half-maximal effect
In short: as §6

[17] = A CellTox Green Cytotoxicity Assay to monitor cytotoxicity in HepG2 cells - 40 hour (AID 1224879); note: nearly all actives have a fitted effect of over 40% in size; note: potency is the fitted concentration of half-maximal effect
In short: as §5

[18] = A CellTox Green Cytotoxicity Assay to monitor cytotoxicity in HEK293 cells - 8 hour (AID 1224884); note: nearly all actives have a fitted effect of over 35% in size
In short: as §4

[19] = qHTS RealTime-Glo MT Cell Viability Assay in HEK293 cells - 24 hour (AID 1224886)
In short: as §2

[20] = A CellTox Green Cytotoxicity Assay to monitor cytotoxicity in HEK293 cells - 40 hour (AID 1224871); note: nearly all actives have a fitted effect of over 45% in size
In short: as §4
% is set by controls: 0 for no effect and ±100 for the full control effect.

Cc1cc(SC2=C(O)C[C@@](CCc3ccc(N)cc3)(C(C)C)OC2=O)c(C(C)(C)C)cc1CO
inactive: Potency [1] | Potency [2] | outcome [3] | max response [4] -1.78% | Potency [5] | Potency [6] | Potency [7] | Potency [8] | Potency [10] | Potency [11] | Potency [12] | outcome [13] | Potency [14] | Potency [15]
active: Potency [9] 11 µM | Potency [16] 19.5 µM

O=[N+]([O-])c1cccc(I)c1
inactive: Potency [1] | Potency [2] | outcome [3] | max response [4] 0.342% | Potency [5] | Potency [6] | Potency [7] | Potency [8] | Potency [17] | Potency [9] | Potency [11] | Potency [12] | Potency [18] | outcome [13] | Potency [14] | Potency [15] | Potency [16]

OCCCO
inactive: Potency [1] | Potency [2] | outcome [3] | max response [4] 16.2% | Potency [5] | Potency [6] | Potency [7] | Potency [8] | Potency [17] | Potency [9] | Potency [11] | Potency [12] | Potency [18] | outcome [13] | Potency [19] | Potency [14] | Potency [16]

O=C(O)c1cccnc1Nc1cccc(C(F)(F)F)c1
inactive: Potency [20] | Potency [2] | outcome [3] | max response [4] -4.24% | Potency [5] | Potency [6] | Potency [7] | Potency [8] | Potency [17] | Potency [9] | Potency [10] | Potency [11] | Potency [12] | Potency [18] | Potency [19] | Potency [14] | Potency [15] | Potency [16]

CCN(CC)CC(=O)OCC(=O)[C@@]1(O)CC[C@H]2[C@@H]3CCC4=CC(=O)CC[C@]4(C)[C@H]3[C@@H](O)C[C@@]21C
inactive: Potency [1] | outcome [3] | max response [4] -1.53% | Potency [5] | Potency [6] | Potency [7] | Potency [8] | Potency [17] | Potency [10] | Potency [11] | Potency [12] | Potency [18] | outcome [13] | Potency [19] | Potency [14] | Potency [15]
active: Potency [16] 1.07 µM

CC(C)=CCC/C(C)=C/C=N/O
inactive: Potency [1] | Potency [2] | outcome [3] | max response [4] -25.1% | Potency [6] | Potency [7] | Potency [8] | Potency [17] | Potency [9] | Potency [11] | Potency [12] | outcome [13] | Potency [19] | Potency [16]

CC1=CC(=C(c2ccc(N)cc2)c2ccc(N)cc2)C=CC1=N
inactive: activity change, negative = cytotoxic [1] -1.71% [at 6.97 µM] | viability change, negative = cytotoxic [3] 2.31% [at 6.97 µM] | activity change [5] -0.584% [at 6.97 µM, stronger effect = higher value] | cytotoxicity increase [6] 1.38% [at 6.97 µM] | activity change, negative = cytotoxic [7] -1.73% [at 6.97 µM] | cytotoxicity [8] 0.887% [at 6.97 µM] | cytotoxicity increase [17] 5.34% [at 6.97 µM] | activity change, negative = cytotoxicity [9] 12.8% [at 6.97 µM] | cytotoxicity [11] 0.461% [at 6.97 µM] | cytotoxicity increase [12] 0.891% [at 6.97 µM] | cytotoxicity increase [18] -4.58% [at 6.97 µM] | activity change, negative = cytotoxicity [14] -15.3% [at 6.97 µM] | activity change [15] -0.601% [at 6.97 µM, stronger effect = higher value] | activity change, negative = cytotoxicity [16] 9.14% [at 6.97 µM]

COC(=O)c1cc(Cl)ccc1[N+](=O)[O-]
inactive: Potency [1] | Potency [2] | outcome [3] | max response [4] -14.8% | Potency [5] | Potency [6] | Potency [7] | Potency [8] | Potency [17] | Potency [9] | Potency [10] | Potency [12] | Potency [18] | outcome [13] | Potency [19] | Potency [14] | Potency [15] | Potency [16]

O=c1[nH][nH]c2ccccc12
inactive: Potency [1] | outcome [3] | Potency [5] | Potency [6] | Potency [7] | Potency [8] | Potency [10] | Potency [11] | Potency [12] | Potency [18] | outcome [13] | Potency [19] | Potency [14] | Potency [15] | Potency [16]

O=C(O)c1ccc(O)c(O)c1
inactive: Potency [1] | outcome [3] | max response [4] -5.14% | Potency [5] | Potency [6] | Potency [7] | Potency [8] | Potency [17] | Potency [9] | Potency [10] | Potency [11] | Potency [12] | Potency [18] | outcome [13] | Potency [19] | Potency [14] | Potency [15] | Potency [16]

O=S(=O)(O)c1cc(Cl)c(Cl)cc1Cl
inactive: Potency [1] | Potency [2] | outcome [3] | max response [4] -19.4% | Potency [5] | Potency [7] | Potency [11] | Potency [12] | Potency [18] | outcome [13] | Potency [19] | Potency [14] | Potency [15] | Potency [16]

Cc1c(Nc2ncccc2C(=O)O)cccc1C(F)(F)F
inactive: Potency [1] | Potency [2] | outcome [3] | max response [4] 0.365% | Potency [5] | Potency [6] | Potency [7] | Potency [8] | Potency [9] | Potency [10] | Potency [11] | Potency [12] | Potency [18] | outcome [13] | Potency [19] | Potency [14] | Potency [15] | Potency [16]

CC(CN=Cc1ccccc1O)N=Cc1ccccc1O (centres undefined)
inactive: Potency [1] | outcome [3] | Potency [5] | Potency [6] | Potency [7] | Potency [8] | Potency [17] | Potency [9] | Potency [10] | Potency [11] | Potency [12] | outcome [13] | Potency [19] | Potency [14] | Potency [16]

Cc1nc2sccn2c(=O)c1CCN1CCC(=C(c2ccc(F)cc2)c2ccc(F)cc2)CC1
inactive: Potency [1] | outcome [3] | Potency [5] | Potency [6] | Potency [7] | Potency [8] | Potency [17] | Potency [10] | Potency [11] | Potency [12] | Potency [18] | outcome [13] | Potency [16]
active: Potency [2] 3.01 µM | Potency [4] 4.25 µM | Potency [14] 3.01 µM

O=C(O)c1ccc2cc(O)ccc2c1
inactive: Potency [1] | Potency [2] | Potency [5] | Potency [6] | Potency [7] | Potency [8] | Potency [17] | Potency [9] | Potency [10] | Potency [11] | Potency [12] | outcome [13] | Potency [19] | Potency [14] | Potency [15] | Potency [16]

CCOc1ccc2c(c1)C(C)CC(C)(C)N2 (centres undefined)
active: Potency [8] 49 µM | Potency [17] 43.6 µM | Potency [12] 43.6 µM
inactive: Potency [1] | Potency [2] | outcome [3] | max response [4] -1.9% | Potency [7] | Potency [9] | Potency [11] | Potency [18] | outcome [13] | Potency [19] | Potency [14] | Potency [15] | Potency [16]
